Source: PubChem BioAssay (NCI)
This is part of a sample that, as a whole, favours compounds with a hit. Of some 79,000 tested, about 15% had one in any assay. A number with no mark means an inactive call. The source made the active and inactive calls. Cut-off read from the data, not from the text of the source: active = growth inhibition above about 70%; inactive = the rest. Where a SMILES comes first, the peptide text is derived from it. The star is where a group is joined. OSu = O=C1CCC(=O)N1O*; OBn = c1ccc(CO*)cc1; Bn = c1ccc(C*)cc1

Assays:
[1] = NCI Yeast Anticancer Drug Screen. Data for the rad50 strain (AID 155);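 note: 0% = growth of vehicle-only cultures of the same strain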; details: S. cerevisiae rad50 strain growth inhibition, stronger effect = higher value
Procedure, shortened: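 Cells are treated with compound, grown, and their growth is then scored against vehicle-only cultures of the same repair-deficient yeast strain.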

[2] = NCI Yeast Anticancer Drug Screen. Data for the mec2-1 strain (AID 157); details: S. cerevisiae mec2-1 strain, stronger effect = higher value
Procedure, shortened: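 Growth inhibition is read against vehicle-treated controls after compound exposure of the mec2-1 yeast strain, which is defective in DNA damage repair or cell cycle control.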

[3] = NCI Yeast Anticancer Drug Screen. Data for the sgs1 mgt1 strain (AID 161);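 note: 0% = growth of cultures given vehicle only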; details: S. cerevisiae sgs1 mgt1 strain, stronger effect = higher value
Procedure, shortened: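 Compounds are added to genetically altered yeast, and growth is compared with cultures given vehicle alone to give percent inhibition.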

[4] = NCI Yeast Anticancer Drug Screen. Data for the cln2 rad14 strain (AID 165);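 note: 0% = growth equal to vehicle treated cultures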; details: S. cerevisiae cln2 rad14 strain, stronger effect = higher value
Procedure, shortened: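 Growth inhibition, relative to vehicle-treated controls, is the read-out. The test organism is a yeast strain with defined genetic alterations, cln2 rad14.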

[5] = NCI Yeast Anticancer Drug Screen. Data for the bub3 strain (AID 167); details: S. cerevisiae bub3 mutant strain, stronger effect = higher value
Procedure, shortened: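 Part of a panel of yeast mutants defective in DNA damage repair or cell cycle regulation. Each strain is grown with compound, and inhibition is calculated relative to solvent-treated cultures.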

[6] = NCI Yeast Anticancer Drug Screen. Data for the mlh1 rad18 strain (AID 175); details: S. cerevisiae mlh1 rad18 strain growth inhibition, stronger effect = higher value
Procedure, shortened: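 Cells of a genetically altered yeast strain, deficient in DNA damage repair, were treated with compound. Their growth was then compared with that of vehicle-treated cultures to give inhibition.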

[7] = at 5.0 µM (retest, dose inferred, filed as 0.5)
[8] = at 50.0 µM (retest, dose inferred, filed as 5.0)

| Structure (SMILES) | growth inhibition [1, 7] [%] | growth inhibition [1, 8] | growth inhibition ([1]; at 50.0 µM) | growth inhibition [2, 7] [%] | growth inhibition [2, 8] | growth inhibition ([2]; at 50.0 µM) | growth inhibition [3, 7] [%] | growth inhibition [3, 8] | growth inhibition ([3]; at 50.0 µM) | growth inhibition [4, 7] [%] | growth inhibition [4, 8] | growth inhibition ([4]; at 50.0 µM) | growth inhibition [5, 7] [%] | growth inhibition [5, 8] | growth inhibition ([5]; at 50.0 µM) | growth inhibition [6, 7] [%] | growth inhibition [6, 8] | growth inhibition ([6]; at 50.0 µM) |
| --- | --- | --- | --- | --- | --- | --- | --- | --- | --- | --- | --- | --- | --- | --- | --- | --- | --- | --- |
| CCN(CC)CCCCNc1ccc(Cl)cc1 | -2 | 12% | 38.2% | 1 | -2% | 39.1% | -2 | 18% | 53.9% | 2 | -3% | -9.2% | -1 | 10% | 44.5% | -7 | 8% | 71.6% (active) |
| N#CCCN(CCC#N)Cc1c(O)c(O)c(CN(CCC#N)CCC#N)c2ccccc12 | -2 | 12% | 61.1% | -1 | 41% | 48% | -10 | 46% | 59.2% | 0 | -7% | 46.2% | -3 | 26% | 54% | -4 | 25% | 59% |
| CNc1ccc([N+](=O)[O-])cc1 | -4 | 13% | 43% | 1 | 9% | 12.8% | -1 | 11% | -5.2% | 2 | 1% | 22.9% | -1 | 14% | 31.1% | 0 | 19% | 10.3% |
| CC(C)CC(NC(=O)C(N)CCC(=O)OCc1ccccc1)C(=O)NC(COCc1ccccc1)C(=O)NC(Cc1ccccc1)C(=O)ON1C(=O)CCC1=O (stereo not given) (H-E(OBn)LS(Bn)F-OSu; configuration not given here) | 54 | 66% | 81.7% (active) | 48 | 74% (active) | 84.6% (active) | 48 | 81% (active) | 83.1% (active) | 41 | 71% (active) | 86.7% (active) | 42 | 81% (active) | 80.8% (active) | 60 | 79% (active) | 79% (active) |
| CC[N+](C)(CC)CCC[n+]1c(-c2ccccc2)c2cc(N)ccc2c2ccc(N)cc21 | 60 | 90% (active) | 94.6% (active) | 1 | 27% | 44.2% | -2 | 33% | 68.9% | -3 | 19% | 24.9% | -7 | 9% | 18.9% | 4 | 49% | 82% (active) |
| O=C(CC(=O)Nc1cccc(Cl)c1)NNCC(=O)Nc1nnc(-c2ccccc2)s1 | 8 | 98% (active) | 8.5% | 6 | 99% (active) | 8.05% | 11 | 99% (active) | 0.65% | 3 | 98% (active) | 51.1% | 7 | 99% (active) | -3.45% | 3 | 98% (active) | 9.9% |
| CC(=O)OCc1cc2ccccc2nc1C(Br)(Br)Br | -11 | 95% (active) | 96% (active) | -6 | 95% (active) | 95.8% (active) | 39 | 99% (active) | 97.5% (active) | -4 | 96% (active) | 96.7% (active) | 62 | 99% (active) | 95.2% (active) | 39 | 96% (active) | 96.7% (active) |
| Cc1ccc(C)c(S(=O)(=O)Nc2c([N+](=O)[O-])cc([N+](=O)[O-])c3ccccc23)c1 | 30 | 35% | 85.7% (active) | 30 | 40% | 86.6% (active) | 47 | 29% | 87.5% (active) | 32 | 54% | 86% (active) | 20 | 30% | 79.8% (active) | 34 | 59% | 83.6% (active) |
| C=CC(=O)N1C/C(=C\c2ccc([N+](=O)[O-])cc2)C(=O)/C(=C/c2ccc([N+](=O)[O-])cc2)C1 | 46 | 96% (active) | 28.7% | 33 | 97% (active) | 51.5% | 39 | 97% (active) | 87.3% (active) | 26 | 96% (active) | 88% (active) | 25 | 96% (active) | 83.9% (active) | 58 | 96% (active) | 81.5% (active) |
| CC(C)(C)c1c2c(c(C(C)(C)C)c3c1OCN(Cc1ccccc1)C3)OCN(Cc1ccccc1)C2 | 4 | 12% | 54.1% | 0 | -13% | 9.25% | -2 | -19% | 71.7% (active) | -15 | -38% | 17.6% | -5 | 18% | 11.7% | -10 | 1% | 41.5% |
